A short description of experiment [1]: NCI Yeast Anticancer Drug Screen. Data for the rad50 strain (AID 155).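 Also: 0% = growth of vehicle-only cultures of the same strain.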 As to conditions: S. cerevisiae rad50 strain growth inhibition, stronger effect = higher value. The method, boiled down: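 A DNA repair-deficient yeast mutant serves as the test organism; compound-induced growth inhibition is calculated against vehicle-treated cells.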
The nature of experiment [2]: NCI Yeast Anticancer Drug Screen. Data for the mec2-1 strain (AID 157). As to conditions: S. cerevisiae mec2-1 strain, stronger effect = higher value. An outline of the steps:
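Strain: mec2-1 (DNA repair/cell cycle alteration). Compound exposure, then growth measured; inhibition expressed relative to vehicle.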

Experiment [3] in a line: NCI Yeast Anticancer Drug Screen. Data for the sgs1 mgt1 strain (AID 161).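 Also: 0% = growth of cultures given vehicle only.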 As to conditions: S. cerevisiae sgs1 mgt1 strain, stronger effect = higher value. An outline of the steps: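 Mutant yeast exposed to compound; growth scored against vehicle-only wells.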
A short description of experiment [4]: NCI Yeast Anticancer Drug Screen. Data for the cln2 rad14 strain (AID 165).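 Also: 0% = growth equal to vehicle treated cultures.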 As to conditions: S. cerevisiae cln2 rad14 strain, stronger effect = higher value. The method, boiled down:
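Compounds are applied to the cln2 rad14 yeast strain, and growth is then compared with that of vehicle-treated cultures to give inhibition.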

Experiment [5] is described as follows: NCI Yeast Anticancer Drug Screen. Data for the bub3 strain (AID 167). The following applies: S. cerevisiae bub3 mutant strain, stronger effect = higher value. An outline of the steps: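 Inhibition values come from growth of compound-treated mutant yeast normalised to vehicle-treated controls.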
The nature of experiment [6]: NCI Yeast Anticancer Drug Screen. Data for the mlh1 rad18 strain (AID 175). As to conditions: S. cerevisiae mlh1 rad18 strain growth inhibition, stronger effect = higher value. An outline of the steps: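 Read-out is yeast growth inhibition, calculated against vehicle-only controls. The compound was applied to a strain engineered with DNA damage repair alterations.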
Where [7] appears, read: at 5.0 µM (retest, dose inferred, filed as 0.5).
Where [8] appears, read: at 50.0 µM (retest, dose inferred, filed as 5.0).

The structures appear in SMILES notation. Compounds without any hit were thinned out: in the full panel of roughly 79,000, 15% have a hit. A number with no mark means an inactive call. Activity calls are given as the source filed them. Rule as the data show it: active = growth inhibition above about 70%; inactive = the rest.

For `O=C(NCCCNCCNC(=O)c1cc(-c2ccccc2)nc2ccccc12)c1cc(-c2ccccc2)nc2ccccc12`, the growth inhibition in experiment [1] (setting [7]) is -22%; in experiment [1] (setting [8]), 93% (active); in experiment [1] (at 50.0 µM) it was 98.6% (active); in experiment [2] (setting [7]), -12%; in experiment [2] (setting [8]), 98% (active); in experiment [2] (at 50.0 µM), 99.2% (active). Besides, the growth inhibition in experiment [3] (setting [7]) is -4%; in experiment [3] (setting [8]) it was 89% (active); in experiment [3] (at 50.0 µM), 99.1% (active); in experiment [4] (setting [7]), 28%; in experiment [4] (setting [8]) it was 94% (active); in experiment [4] (at 50.0 µM), 99.3% (active). In addition, the growth inhibition is -23% in experiment [5] (setting [7]); 99% (active) in experiment [5] (setting [8]); 99.1% (active) in experiment [5] (at 50.0 µM); 5% in experiment [6] (setting [7]); 98% (active) in experiment [6] (setting [8]); 99.3% (active) in experiment [6] (at 50.0 µM).

In the case of `COc1ccc(CC[N+]2(C)COc3cc4oc(=O)cc(C)c4cc3C2)cc1OC` (stereo not given), the growth inhibition in experiment [1] (setting [7]) is 5%; in experiment [1] (setting [8]), 9%; in experiment [1] (at 50.0 µM) it was -42.5%; in experiment [2] (setting [7]) it was 0%; in experiment [2] (setting [8]), -14%; in experiment [2] (at 50.0 µM), -33.5%. Besides, the growth inhibition was 0% in experiment [3] (setting [7]); -6% in experiment [3] (setting [8]); -27.9% in experiment [3] (at 50.0 µM); -21% in experiment [4] (setting [7]); 9% in experiment [4] (setting [8]); 34.6% in experiment [4] (at 50.0 µM). The growth inhibition in experiment [5] (setting [7]) is -8%; in experiment [5] (setting [8]), 0%; in experiment [5] (at 50.0 µM) it was -20.9%; in experiment [6] (setting [7]), 9%; in experiment [6] (setting [8]), 7%; in experiment [6] (at 50.0 µM), -32.5%.

As for `NC(=O)/C=C/C(=O)c1c(Cl)cccc1Cl`, the growth inhibition in experiment [1] (setting [7]) was 97% (active); in experiment [1] (setting [8]), 100% (active); in experiment [1] (at 50.0 µM), 91.1% (active); in experiment [2] (setting [7]), 99% (active); in experiment [2] (setting [8]), 100% (active); in experiment [2] (at 50.0 µM), 92% (active). Besides, the growth inhibition was 99% (active) in experiment [3] (setting [7]); 100% (active) in experiment [3] (setting [8]); 91.7% (active) in experiment [3] (at 50.0 µM); 46% in experiment [4] (setting [7]); 98% (active) in experiment [4] (setting [8]); 90.3% (active) in experiment [4] (at 50.0 µM). Besides, the growth inhibition is 99% (active) in experiment [5] (setting [7]); 100% (active) in experiment [5] (setting [8]); 88.3% (active) in experiment [5] (at 50.0 µM); 100% (active) in experiment [6] (setting [7]); 100% (active) in experiment [6] (setting [8]); 91% (active) in experiment [6] (at 50.0 µM).

As to `CCC1(c2ccc(N3C(=O)c4ccccc4C3=O)cc2)CCC(=O)NC1=O` (stereo not given), the growth inhibition in experiment [1] (setting [7]) was 1%; in experiment [1] (setting [8]), -3%; in experiment [1] (at 50.0 µM), -5.4%; in experiment [2] (setting [7]), -36%; in experiment [2] (setting [8]), -24%; in experiment [2] (at 50.0 µM), -13.2%. Further, the growth inhibition is -20% in experiment [3] (setting [7]); 5% in experiment [3] (setting [8]); 86.3% (active) in experiment [3] (at 50.0 µM); -17% in experiment [4] (setting [7]); 3% in experiment [4] (setting [8]); 9.4% in experiment [4] (at 50.0 µM). Besides, the growth inhibition in experiment [5] (setting [7]) was -17%; in experiment [5] (setting [8]) it was -19%; in experiment [5] (at 50.0 µM), -8.6%; in experiment [6] (setting [7]), -27%; in experiment [6] (setting [8]) it was -25%; in experiment [6] (at 50.0 µM), 5.4%.

For the compound `CN(C)C(=S)/N=c1\ss/c(=N/C(=S)N(C)C)n1-c1ccc([N+](=O)[O-])cc1`, the growth inhibition in experiment [1] (setting [7]) was 6%; in experiment [1] (setting [8]), 32%; in experiment [1] (at 50.0 µM) it was 97.8% (active); in experiment [2] (setting [7]), 18%; in experiment [2] (setting [8]), 41%; in experiment [2] (at 50.0 µM), 93.3% (active). The growth inhibition is 1% in experiment [3] (setting [7]); 33% in experiment [3] (setting [8]); 97.8% (active) in experiment [3] (at 50.0 µM); -7% in experiment [4] (setting [7]); -2% in experiment [4] (setting [8]); 91.3% (active) in experiment [4] (at 50.0 µM). Further, the growth inhibition is 5% in experiment [5] (setting [7]); 4% in experiment [5] (setting [8]); 98.8% (active) in experiment [5] (at 50.0 µM); 4% in experiment [6] (setting [7]); 30% in experiment [6] (setting [8]); 98.2% (active) in experiment [6] (at 50.0 µM).

With `O=C(O)CCC(=O)c1ccc(C2CCCC2)c2ccccc12`, the growth inhibition in experiment [1] (setting [7]) is 1%; in experiment [1] (setting [8]), 28%; in experiment [1] (at 50.0 µM), 69.8%; in experiment [2] (setting [7]), -3%; in experiment [2] (setting [8]), 24%; in experiment [2] (at 50.0 µM), 78.8% (active). Also, the growth inhibition is 3% in experiment [3] (setting [7]); 34% in experiment [3] (setting [8]); 68.3% in experiment [3] (at 50.0 µM); -17% in experiment [4] (setting [7]); 42% in experiment [4] (setting [8]); 72.7% (active) in experiment [4] (at 50.0 µM). Besides, the growth inhibition in experiment [5] (setting [7]) is -13%; in experiment [5] (setting [8]), 46%; in experiment [5] (at 50.0 µM), 70.3% (active); in experiment [6] (setting [7]), -6%; in experiment [6] (setting [8]), 11%; in experiment [6] (at 50.0 µM), 86.6% (active).

With `CCOc1c(N=Nc2ccccc2OC)c(C)nn1C(N)=S`, the growth inhibition in experiment [1] (setting [7]) is 6%; in experiment [1] (setting [8]) it was 24%; in experiment [1] (at 50.0 µM) it was 8.85%; in experiment [2] (setting [7]), -10%; in experiment [2] (setting [8]) it was 21%; in experiment [2] (at 50.0 µM), 3.9%. Also, the growth inhibition in experiment [3] (setting [7]) is -5%; in experiment [3] (setting [8]) it was 41%; in experiment [3] (at 50.0 µM) it was 9.1%; in experiment [4] (setting [7]), -2%; in experiment [4] (setting [8]), 3%; in experiment [4] (at 50.0 µM), -20.6%. For the same compound, the growth inhibition is 1% in experiment [5] (setting [7]); 14% in experiment [5] (setting [8]); 22.9% in experiment [5] (at 50.0 µM); -4% in experiment [6] (setting [7]); 21% in experiment [6] (setting [8]); 29.9% in experiment [6] (at 50.0 µM).

Consider `CN(C)CCC(/C=C/c1ccccc1)=N\Nc1ccc(Cl)cc1Cl`, for which the growth inhibition is 66% in experiment [1] (setting [7]); 87% (active) in experiment [1] (setting [8]); 99.5% (active) in experiment [1] (at 50.0 µM); 32% in experiment [2] (setting [7]); 94% (active) in experiment [2] (setting [8]); 99.5% (active) in experiment [2] (at 50.0 µM). Besides, the growth inhibition in experiment [3] (setting [7]) is 47%; in experiment [3] (setting [8]), 91% (active); in experiment [3] (at 50.0 µM) it was 99.4% (active); in experiment [4] (setting [7]), 66%; in experiment [4] (setting [8]) it was 88% (active); in experiment [4] (at 50.0 µM), 98.7% (active). For the same compound, the growth inhibition in experiment [5] (setting [7]) was 80% (active); in experiment [5] (setting [8]), 90% (active); in experiment [5] (at 50.0 µM), 98.8% (active); in experiment [6] (setting [7]) it was 78% (active); in experiment [6] (setting [8]) it was 91% (active); in experiment [6] (at 50.0 µM), 99.5% (active).

In the case of `COC1=CC(=O)c2c(O)c3c(c(O)c2C1=O)C[C@](C)(O)C[C@@H]3O`, the growth inhibition in experiment [1] (setting [7]) is 27%; in experiment [1] (setting [8]), 93% (active); in experiment [1] (at 50.0 µM) it was 84.7% (active); in experiment [2] (setting [7]), 14%; in experiment [2] (setting [8]) it was 94% (active); in experiment [2] (at 50.0 µM) it was 79.8% (active). In addition, the growth inhibition in experiment [3] (setting [7]) is 12%; in experiment [3] (setting [8]), 91% (active); in experiment [3] (at 50.0 µM), 85.6% (active); in experiment [4] (setting [7]), 0%; in experiment [4] (setting [8]), 29%; in experiment [4] (at 50.0 µM), 47.7%. Further, the growth inhibition in experiment [5] (setting [7]) is 36%; in experiment [5] (setting [8]), 93% (active); in experiment [5] (at 50.0 µM), 83.8% (active); in experiment [6] (setting [7]), 33%; in experiment [6] (setting [8]), 96% (active); in experiment [6] (at 50.0 µM) it was 84.5% (active).

Take `O=C1Nc2ccccc2/C1=C\c1ccccn1`: the growth inhibition in experiment [1] (setting [7]) is 41%; in experiment [1] (setting [8]), 76% (active); in experiment [1] (at 50.0 µM) it was 68.7%; in experiment [2] (setting [7]) it was 22%; in experiment [2] (setting [8]) it was 60%; in experiment [2] (at 50.0 µM) it was 30.9%. Moreover, the growth inhibition is 34% in experiment [3] (setting [7]); 76% (active) in experiment [3] (setting [8]); 48.7% in experiment [3] (at 50.0 µM); 32% in experiment [4] (setting [7]); 38% in experiment [4] (setting [8]); 9% in experiment [4] (at 50.0 µM). Further, the growth inhibition in experiment [5] (setting [7]) was 26%; in experiment [5] (setting [8]), 68%; in experiment [5] (at 50.0 µM), 56%; in experiment [6] (setting [7]), 49%; in experiment [6] (setting [8]), 86% (active); in experiment [6] (at 50.0 µM), 51%.
